{
  "source": "PubChem BioAssay AID463173",
  "about": "(ICCB-Longwood Screening Facility, Harvard Medical School, 2010)",
  "note": "Out of some 52,000 compounds screened, about 4,300 (8.3%) were called active. The sample as a whole holds a higher share of actives than the screen did. A number with no mark means an inactive call. Rule as the data show it: active = survival mostly below about 52% (no sharp cut-off); inactive = mostly above about 56%.",
  "data": [
    {"tested_on": "DeltatarO mutant", "assay": "growth inhibition of S. aureus wild type versus tarO mutant, primary screen, teichoic acid synthesis inhibitors, RN4220, OD600 (AID 463173)", "conditions": "OD600, 18 h, hits give low values, screened at 18.75 µg/mL (by protocol)", "values": [
      {"smiles": "CCOc1cc(Cn2c(-c3ccc(O)c(OCC)c3)nc3ccccc32)ccc1O", "survival": "73%"},
      {"smiles": "Cc1cccc(Cn2nnc3c(=O)[nH]c(C4CCN(C(=O)c5ccc(F)cc5)CC4)nc32)c1", "survival": "28% (active)"},
      {"smiles": "N#C/C(=C\\c1ccc(Cl)cc1)c1nc2ccccc2[nH]1", "survival": "57%"},
      {"smiles": "CC1(C)CC(=O)C(C=NCCCN2CCCC2=O)=C(O)C1", "survival": "94%"},
      {"smiles": "COc1ccc(NC(=O)CSc2nc(-c3ccco3)cc(C(F)(F)F)n2)cc1", "survival": "86%"},
      {"smiles": "Cc1cccc(C)c1NC(=O)Cn1nc(C)c2sc3ccccc3c2c1=O", "survival": "99%"},
      {"smiles": "Cc1ccc(-c2onc(C)c2C)cc1S(=O)(=O)NCc1cccs1", "survival": "91%"},
      {"smiles": "Cc1ccc(-n2nc3c(=O)n(C(C)C(=O)O)nc(C)c3c2C)cc1", "note": "(configuration not stated)", "survival": "101%"},
      {"smiles": "Cc1ccc(-c2ccc(CCC(=O)O)n2-c2ccc(C(N)=O)cc2)cc1", "survival": "60%"},
      {"smiles": "CCC(C)NC(=O)C1CCN(C(=O)c2cc3sccc3n2Cc2ccc(Cl)cc2)CC1", "note": "(configuration not stated)", "survival": "45% (active)"},
      {"smiles": "CCOC(=O)c1c(-c2ccccc2)oc2cc(Br)c(OCC(N)=O)cc12", "survival": "79%"},
      {"smiles": "Cc1ccc(N2C(=O)N(CC(=O)C(C)(C)C)c3ccccc3S2(=O)=O)cc1C", "survival": "91%"},
      {"smiles": "O=c1[nH]c2ccc(N=Cc3ccccc3C(F)(F)F)cc2[nH]1", "survival": "71% (active)"},
      {"smiles": "Cc1ccc(-n2nc3ccc(NC(=O)c4oc5ccccc5c4C)cc3n2)cc1", "survival": "31% (active)"},
      {"smiles": "Cc1cccc2c1-c1sc(C(=O)NCCCN3CCN(c4ccccc4F)CC3)cc1CO2", "survival": "63%"},
      {"smiles": "CCN(CC)C(=O)c1sc2c(c1C)c(=O)n(CCc1ccccc1)c(=O)n2Cc1cccc(Cl)c1", "survival": "102%"},
      {"smiles": "Cc1ccc(-n2c(=O)[nH]c3cc(C(=O)NCc4ccccc4)ccc3c2=O)cc1", "survival": "102%"},
      {"smiles": "CCOc1ccccc1NC(=O)C1CCN(S(=O)(=O)c2ccc3[nH]c(=O)ccc3c2)CC1", "survival": "63%"},
      {"smiles": "CCOc1ccc(C(=O)Nc2cccc(C(=O)OCc3cc(=O)n4nc(C5CC5)sc4n3)c2)cc1", "survival": "83%"},
      {"smiles": "CSc1ncc2c(n1)-c1ccccc1N(Cc1ccc(Cl)cc1)S2(=O)=O", "survival": "98%"},
      {"smiles": "Cc1ccc(CNC(=O)CCCn2c(=O)[nH]c3ccc(Br)cc3c2=O)cc1", "survival": "87%"},
      {"smiles": "O=C(NCCn1cc(SCc2ccccc2)c2ccccc21)c1cccs1", "survival": "54% (active)"},
      {"smiles": "Cc1c(C(=O)Nc2ccccc2Cl)sc2ncnc(N(C)C3CCCCC3)c12", "survival": "92%"},
      {"smiles": "O=S(=O)(Nc1cccc(-c2ccc(N3CCCCCC3)nn2)c1)c1ccccc1", "survival": "6% (active)"},
      {"smiles": "CN(Cc1ccc(F)cc1)S(=O)(=O)c1nnc(NC(=O)c2ccc(F)cc2)s1", "survival": "81%"},
      {"smiles": "Cc1ccccc1NS(=O)(=O)c1nnc(NC(=O)c2ccc(Cl)cc2)s1", "survival": "41% (active)"},
      {"smiles": "CCCCC(c1nnnn1C(C)C)N1CCN(c2ccc(F)cc2)CC1", "note": "(configuration not stated)", "survival": "85%"},
      {"smiles": "CCN(CC)S(=O)(=O)c1ccc(-c2nnc(SCC(=O)Nc3nc4ccccc4s3)o2)cc1", "survival": "66%"},
      {"smiles": "O=C(CSc1ncc(-c2ccccc2)[nH]1)Nc1cccc(C(F)(F)F)c1", "survival": "12% (active)"},
      {"smiles": "Cn1ncc(C(=O)N2CCN(c3ccccc3)CC2)c1C1CCN(C(=O)OC(C)(C)C)CC1", "survival": "78%"},
      {"smiles": "Cc1ccc(C)c(N2CCN(C(=O)c3cn(CC(C)C)c(=O)c4c3c3ccccc3n4C)CC2)c1", "survival": "28%"},
      {"smiles": "CCOc1ccc(NC(=O)C(=O)NCCc2csc(-c3ccc(F)cc3)n2)cc1", "survival": "82%"},
      {"smiles": "CC(C)C(c1nnnn1C1CCCC1)N1CCN(C(=O)c2ccco2)CC1", "note": "(configuration not stated)", "survival": "86%"},
      {"smiles": "COc1ccc(NC(=O)C(=O)NCC(c2cccnc2)N2CCc3ccccc32)cc1OC", "note": "(configuration not stated)", "survival": "61%"},
      {"smiles": "CCOC(=O)c1ccc2ncc(C(=O)OCC)c(NCCc3ccc(OC)c(OC)c3)c2c1", "survival": "53%"},
      {"smiles": "Cc1cccc(NC(=O)C(=O)NCCc2sc(-c3ccccc3)nc2C)c1C", "survival": "79%"},
      {"smiles": "CCc1ccccc1NC(=O)Cn1nnc(C(=O)NCc2ccco2)c1N", "survival": "93%"},
      {"smiles": "CCOc1ccc(S(=O)(=O)N2CCN(c3cc(Cl)ccc3Cl)CC2)c2ccccc12", "survival": "64%"},
      {"smiles": "O=C(Cn1c(SCCOc2ccc(Cl)cc2)nc2ccccc21)N1CCCCC1", "survival": "50%"},
      {"smiles": "COCCCNC(=O)c1ccc(-n2c(-c3ccccc3)cc3c2CCCC3)cc1", "survival": "70%"},
      {"smiles": "C/C(=N\\NC(=O)c1cc2ccccc2cc1O)c1ccc(N)cc1", "survival": "70%"},
      {"smiles": "O=C(Nc1cccnc1N1CCOCC1)c1cc2ccccc2oc1=O", "survival": "79%"},
      {"smiles": "CS(=O)(=O)c1ncc(N(Cc2ccco2)Cc2ccco2)c(C(=O)Nc2ccccc2Br)n1", "survival": "53%"},
      {"smiles": "O=C(c1ccco1)N1CCN(C(c2ccccc2)c2nnnn2Cc2ccccc2)CC1", "note": "(configuration not stated)", "survival": "88%"},
      {"smiles": "O=C(NCC(c1ccccc1)c1ccccc1)c1nn(-c2ccccc2F)nc1CO", "survival": "104%"},
      {"smiles": "COC(=O)c1c(N)n(-c2cc(Cl)cc(Cl)c2)c2nc3ccccc3nc12", "survival": "44% (active)"},
      {"smiles": "Cc1ccc(N(C)S(=O)(=O)c2nnc(NC(=O)c3ccco3)s2)cc1", "survival": "57%"},
      {"smiles": "Cc1ccccc1CN(Cc1ccco1)C(=O)c1cc2ccccc2oc1=O", "survival": "44% (active)"},
      {"smiles": "Cc1cn(C)c(CC(=O)NCc2ccccc2)c1C(=O)O", "survival": "85%"},
      {"smiles": "COc1ccc(-c2oc3ncn4nc(COc5ccccc5C)nc4c3c2-c2ccc(OC)cc2)cc1", "survival": "79%"},
      {"smiles": "Cc1cc(C)n2nc(C(=O)N/N=C/c3ccncc3)nc2n1", "survival": "76%"},
      {"smiles": "Cc1ccc(Cl)cc1NC(=O)C(C)n1nnc2sc(-c3ccccc3)cc2c1=O", "note": "(configuration not stated)", "survival": "59%"},
      {"smiles": "CCOc1ccc(NC(=O)c2cc(S(=O)(=O)N3CCCCCC3)cn2C)cc1", "survival": "120%"},
      {"smiles": "CCOC(=O)c1cccc(NC(=O)Cn2c(=O)c3cccn3c3ccccc32)c1", "survival": "100%"},
      {"smiles": "CCCN(CCC)S(=O)(=O)c1ccc(C(=O)N2CCC(=O)c3ccccc32)cc1", "survival": "94%"},
      {"smiles": "CC(C)COC(=O)Nc1ccc2c(c1)OCO2", "survival": "62%"},
      {"smiles": "Cc1ccc(CCNC(=O)c2c(C)oc3nc(C)nc(N4CCOCC4)c23)cc1", "survival": "106%"},
      {"smiles": "COc1ccc(Br)cc1CNC(=O)CCSCc1ccc(Cl)cc1", "survival": "73%"},
      {"smiles": "CC(=O)c1ccc(N2CCN(S(=O)(=O)c3c(C)nc4sc(C)cn4c3=O)CC2)cc1", "survival": "75%"},
      {"smiles": "COc1ccc(Cn2nnc3c(=O)[nH]c(C4CCCN(C(=O)c5ccc(C)cc5)C4)nc32)cc1", "note": "(configuration not stated)", "survival": "107%"},
      {"smiles": "COc1ccc(C2=CC(c3cccc(C)c3)n3nnnc3N2)cc1", "note": "(configuration not stated)", "survival": "84%"},
      {"smiles": "CCn1c(=O)c2cc(C(=O)NCCCOC)sc2c2ccccc21", "survival": "103%"},
      {"smiles": "COc1ccc(Cl)cc1NC(=O)C(C)n1nnc2sc3c(c2c1=O)CCCC3", "note": "(configuration not stated)", "survival": "78%"},
      {"smiles": "O=C(NC1CCCC1)c1ccc(CSc2nc3cccnc3n2Cc2ccccc2)cc1", "survival": "95%"},
      {"smiles": "COc1ccc(C2=C(N3CCN(c4cc(C)ccc4C)CC3)c3ccccc3C2=O)cc1", "survival": "28% (active)"},
      {"smiles": "Clc1ccc(CCNC(c2cccc(Cl)c2)c2nnc(-c3ccccc3)o2)cc1", "note": "(configuration not stated)", "survival": "11% (active)"},
      {"smiles": "Cc1ccc(NS(=O)(=O)c2ccc3c4c(cccc24)C(=O)N3)c(C)c1", "survival": "58%"},
      {"smiles": "CC(=O)N1c2ccccc2C(C)(c2ccc(C)cc2)CC1(C)C", "note": "(configuration not stated)", "survival": "-4% (active)"},
      {"smiles": "CCOc1ccccc1NC(=O)N(Cc1ccc(C)o1)C1CCN(C(C)=O)CC1", "survival": "101%"},
      {"smiles": "CCC12CN3CC(C)(CN(C1)C3c1ccccc1C)C2=O", "note": "(configuration not stated)", "survival": "76%"},
      {"smiles": "Cc1ccc(OCCn2cc(C(=O)c3ccco3)c3ccccc32)cc1C", "survival": "27% (active)"},
      {"smiles": "COc1cc2ccccc2cc1C(=O)Nc1ccc2oc(-c3ccc(F)cc3)nc2c1", "survival": "43% (active)"},
      {"smiles": "COc1ccccc1CNC(=O)CCNS(=O)(=O)c1cccc2nsnc12", "survival": "64%"},
      {"smiles": "COc1cccc(Nc2nc3ccc(C)cc3nc2-n2nc(C)cc2C)c1", "survival": "88%"},
      {"smiles": "Cc1ccccc1Nc1c(-c2cccs2)nc2cccc(C)n12", "survival": "63%"},
      {"smiles": "CCOC(=O)c1c(Nc2ccc(C)cc2)nnc(-c2ccccc2)c1-c1ccccc1", "survival": "1% (active)"},
      {"smiles": "Cc1ccc(-c2ccc(=O)n(CC(=O)NC(C)c3ccccc3)n2)cc1", "note": "(configuration not stated)", "survival": "69%"},
      {"smiles": "CCOc1ccc(-c2cc(NC(=O)Nc3ccc(Cl)cc3)c(C(=O)OC)s2)cc1", "survival": "101%"},
      {"smiles": "CN1CCN(c2nc3c(S(=O)(=O)c4ccccc4)nnn3c3ccsc23)CC1", "survival": "86%"},
      {"smiles": "Cc1nc2ccc(NC(=O)C3CCCCC3)cc2c(=O)n1Cc1ccccc1", "survival": "63%"},
      {"smiles": "CNS(=O)(=O)c1cn(CC(=O)Nc2ccc(C)cc2C)cc1S(=O)(=O)NC", "survival": "117%"},
      {"smiles": "Nc1nc(=S)[nH]c2c1C1(CCCC1)Cc1ccccc1-2", "survival": "99%"},
      {"smiles": "CC1CCCCN1CCCNC(=O)c1sc2ncccc2c1-n1cccc1", "note": "(configuration not stated)", "survival": "25% (active)"},
      {"smiles": "CCCCNc1nc2c(c(=O)n(C)c(=O)n2C)n1CC(O)COc1ccccc1C", "note": "(configuration not stated)", "survival": "42% (active)"},
      {"smiles": "COc1ccc(C)cc1NC(=O)NCc1ccc2c(c1)CCN2C(=O)c1ccccc1", "survival": "105%"},
      {"smiles": "CCOc1ccc(CCNC(=O)Cn2ncn3c(cc4ccccc43)c2=O)cc1OCC", "survival": "85%"},
      {"smiles": "COc1ccc(-n2cc(C(=O)NCCc3cc(OC)ccc3OC)c3ccccc3c2=O)cc1", "survival": "55% (active)"},
      {"smiles": "Cc1ccc(Cc2c(C)nc3nc(SCC(=O)NC(C)c4ccccc4)nn3c2C)cc1", "note": "(configuration not stated)", "survival": "53%"},
      {"smiles": "Cc1ccc(NC(=O)CN2C(=O)CCc3cc(S(=O)(=O)N4CCOCC4)ccc32)cc1N(C)C", "survival": "93%"},
      {"smiles": "COc1ccc(CCn2c(=O)c3ccccc3n(CC(=O)Nc3cccc(C)c3)c2=O)cc1OC", "survival": "83%"},
      {"smiles": "Cc1cccc(Cn2cc(C(=O)Nc3cc(F)ccc3F)ccc2=O)c1", "survival": "74%"},
      {"smiles": "CN(C)c1cccc(C(=O)Nc2nc3ccc(S(=O)(=O)N4CCCC4)cc3s2)c1", "survival": "135%"}
    ]}
  ]
}
